Data on 4 compounds can be found in publication PMC11062922 (Nature Chemical Biology, 2023).

SMILES strings stand for the structures. Read-outs that look alike come from different tables or passages of the source.

Holding throughout (set-up): species or system human, MV4-11 + K-562 + COLO205 + SK-N-BE2 + OVCAR-8
One experiment concerns CAMK4. The following applies: read-out: apparent Kd; compound concentrations:100 nM and 1000 nM (sheet 'Samples'); n = 1.
A further experiment concerns CDK4. The note with it: read-out: apparent Kd; compound concentrations:100 nM and 1000 nM (sheet 'Samples'); n = 1.
The subject of a further experiment is CDKL5. The note with it: read-out: apparent Kd; compound concentrations:100 nM and 1000 nM (sheet 'Samples'); n = 1.
For another experiment, the system named is CLK1. The note with it: read-out: apparent Kd; compound concentrations:100 nM and 1000 nM (sheet 'Samples'); n = 1.
The subject of another experiment is GSK3A. The note with it: read-out: apparent Kd; compound concentrations:100 nM and 1000 nM (sheet 'Samples'); n = 1.
The next experiment deals with GSK3B. The following applies: read-out: apparent Kd; compound concentrations:100 nM and 1000 nM (sheet 'Samples'); n = 1.
The next experiment deals with ICK. The note with it: read-out: apparent Kd; compound concentrations:100 nM and 1000 nM (sheet 'Samples'); n = 1.
A further experiment concerns MERTK. The note with it: read-out: apparent Kd; compound concentrations:100 nM and 1000 nM (sheet 'Samples'); n = 1.
Another experiment has as its system PRKCA. The following applies: read-out: apparent Kd; compound concentrations:100 nM and 1000 nM (sheet 'Samples'); n = 1.
In another experiment the test system is PRKCB. The following applies: read-out: apparent Kd; compound concentrations: 100 nM and 1000 nM (sheet 'Samples'), CATDS: 6.3755563095046694E-2; n = 1.
The next experiment has as its system PRKCD. The note with it: read-out: apparent Kd; compound concentrations:100 nM and 1000 nM (sheet 'Samples'); n = 1.
In another experiment the test system is PRKCQ. The following applies: read-out: apparent Kd; compound concentrations:100 nM and 1000 nM (sheet 'Samples'); n = 1.
The test system of another experiment is RPS6KA6. The following applies: read-out: apparent Kd; compound concentrations:100 nM and 1000 nM (sheet 'Samples'); n = 1.
Another experiment concerns RPS6KB1. The note with it: read-out: apparent Kd; compound concentrations:100 nM and 1000 nM (sheet 'Samples'); n = 1.
Another experiment relates to CAMK2B. The note with it: read-out: apparent Kd, n = 1.
The test system of another experiment is FLT3. The following applies: read-out: apparent Kd; compound concentrations: 100 nM and 1000 nM (sheet 'Samples'), CATDS: 7.5963882735203103E-2; n = 1.
The test system of another experiment is FYN. The following applies: read-out: apparent Kd; compound concentrations: 100 nM and 1000 nM (sheet 'Samples'), CATDS: 6.1091429900981202E-2; n = 1.
For another experiment, the system named is HCK. The following applies: read-out: apparent Kd; compound concentrations: 100 nM and 1000 nM (sheet 'Samples'), CATDS: 0.204546800943642; n = 1.
A further experiment has as its system LCK. The note with it: read-out: apparent Kd; compound concentrations: 100 nM and 1000 nM (sheet 'Samples'), CATDS: 6.2891353750110596E-2; n = 1.
The next experiment concerns LYN. The note with it: read-out: apparent Kd; compound concentrations: 100 nM and 1000 nM (sheet 'Samples'), CATDS: 6.1198388947790797E-2; n = 1.
Another experiment relates to MAP2K5. The note with it: read-out: apparent Kd; compound concentrations: 100 nM and 1000 nM (sheet 'Samples'), CATDS: 0.12646942491879101; n = 1.
The test system of a further experiment is MAPK14. The following applies: read-out: apparent Kd; compound concentrations: 100 nM and 1000 nM (sheet 'Samples'), CATDS: 5.4651958851346001E-2; n = 1.
In the next experiment the test system is PTK6. The note with it: read-out: apparent Kd; compound concentrations: 100 nM and 1000 nM (sheet 'Samples'), CATDS: 6.47566338134071E-2; n = 1.
In another experiment the test system is RIPK2. The note with it: read-out: apparent Kd, n = 1.
The next experiment has as its system RIPK3. The note with it: read-out: apparent Kd; compound concentrations: 100 nM and 1000 nM (sheet 'Samples'), CATDS: 6.7046149691073503E-2; n = 1.
The test system of the next experiment is SRC. The note with it: read-out: apparent Kd; compound concentrations: 100 nM and 1000 nM (sheet 'Samples'), CATDS: 7.0333029214927095E-2; n = 1.
A further experiment deals with YES1. The note with it: read-out: apparent Kd; compound concentrations: 100 nM and 1000 nM (sheet 'Samples'), CATDS: 8.7589956864903007E-2; n = 1.
The next experiment has as its system CDC7. The note with it: read-out: apparent Kd; compound concentrations:100 nM and 1000 nM (sheet 'Samples'); n = 1.
The test system of a further experiment is FN3K. The note with it: read-out: apparent Kd; compound concentrations:100 nM and 1000 nM (sheet 'Samples'); n = 1.
The test system of another experiment is GAK. The following applies: read-out: apparent Kd; compound concentrations:100 nM and 1000 nM (sheet 'Samples'); n = 1.
The subject of a further experiment is MAPK10. The note with it: read-out: apparent Kd; compound concentrations:100 nM and 1000 nM (sheet 'Samples'); n = 1.
The subject of a further experiment is CDC42BPG. The following applies: read-out: apparent Kd; compound concentrations: 100 nM and 1000 nM (sheet 'Samples'), CATDS: 1; n = 1.
[1] abbreviates: compound concentrations:100 nM and 1000 nM (sheet 'Samples').

As to `Cl.Cn1cc(C2=C(c3cn(CCCN)c4ccccc34)C(=O)NC2=O)c2ccccc21` [RO0317549-002], the potency estimated from few doses in the experiment with CAMK4 is 1430 nM; with CDK4, 1650 nM; in the experiment with CDKL5, 2060 nM; with CLK1, 1850 nM; in the experiment with GSK3A, 136 nM; in the experiment with GSK3B it was 115 nM. Moreover, the potency estimated from few doses in the experiment with ICK was 109 nM; with MERTK it was 1370 nM; with PRKCA, 117 nM; in the experiment with PRKCB it was 606 nM; in the experiment with PRKCD, 93.3 nM; with PRKCQ, 566 nM. The potency estimated from few doses in the experiment with RPS6KA6 was 44.1 nM; in the experiment with RPS6KB1, 1180 nM.
Consider `c1ccc(Oc2ccc(Nc3ccnc4cc(-c5ccc(CNCCN6CCOCC6)o5)ccc34)cc2)nc1` [GW567145X], for which the potency estimated from few doses in the experiment with CAMK2B (compound concentrations: 100 nM and 1000 nM (sheet 'Samples'), CATDS: 8.8630985713884503E-2) was 448 nM; in the experiment with FLT3 it was 620 nM; in the experiment on FYN, 1080 nM; with HCK, 118 nM; in the experiment with LCK, 994 nM; in the experiment on LYN it was 1080 nM. The potency estimated from few doses in the experiment with MAP2K5 was 239 nM; in the experiment with MAPK14, 1550 nM; in the experiment with PTK6, 917 nM; with RIPK2 (compound concentrations: 100 nM and 1000 nM (sheet 'Samples'), CATDS: 0.112898428987699), 288 nM; with RIPK3, 837 nM; with SRC, 742 nM. In addition, the potency estimated from few doses with YES1 is 459 nM.
On to `COc1cc2ncnc(Nc3cccc(Br)c3)c2cc1OC.Cl` [GI230329A], for which the potency estimated from few doses with CAMK2B (setting [1]) was 405 nM; with CDC7 it was 2060 nM; in the experiment with FN3K it was 2150 nM; in the experiment on GAK it was 319 nM; in the experiment with ICK, 1370 nM; in the experiment with MAPK10, 956 nM. In addition, the potency estimated from few doses with RIPK2 (setting [1]) was 1140 nM.
`COc1ccc(-c2nn3ncccc3c2-c2ccnc(Nc3cccc(C(F)(F)F)c3)n2)cc1` [GW827105X]: the potency estimated from few doses in the experiment on CDC42BPG was 1920 nM.
